Laboratory results taken from PubChem BioAssay AID1159580 (chemical genetic matrix, 2015).
“And” between values parts separate entries of the source, which are not always exact repeats. Equal values may be shown once. In all, about 5,500 compounds went through this assay and about 2,000 (36%) were called active. About 18% were inconclusive and are not listed. Rule as the data show it: active = normalized growth mostly below about 0.91 (no sharp cut-off); inconclusive = no clear call, values can overlap the other calls; inactive = mostly above about 0.92. The list shows a part of the results.

Assay: chemical genetic growth profiling, strain panel (AID 1159580);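 also: tested at 20 µM; growth read once vehicle control cultures reached saturation at 30 °C; 1 = growth at the plate median or of vehicle wells; lower values mean less growth of the strain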
Details: S. cerevisiae deletion strains, growth OD

Measured: normalized growth

S=c1nc[nH]c2nc[nH]c12
inactive: locus YAL013W, strain DEP1, active compounds read low 0.996 | locus YAL021C, strain ccr4, active compounds read low 1.02 | locus YAL026C, strain drs2, active compounds read low 0.991 | locus YAL030W, strain snc1, active compounds read low 1.02 | locus YBL061C, strain skt5, active compounds read low 1.02 | locus YBR009C, strain hhf1, active compounds read low 0.997 | locus YBR021W, strain FUR4, active compounds read low 0.997 | locus YBR023C, strain chs3, active compounds read low 1.02 | locus YBR171W, strain sec66, active compounds read low 0.976 | locus YBR229C, strain ROT2, active compounds read low 1 | locus YBR231C, strain swc5, active compounds read low 1.02 | locus YBR279W, strain paf1, active compounds read low 1 | locus YCL011C, strain gbp2, active compounds read low 0.972 | locus YCL016C, strain dcc1, active compounds read low 1.01 | locus YCL029C, strain bik1, active compounds read low 0.976 | locus YCL069W, strain vba3, active compounds read low 0.964 | locus YCR088W, strain abp1, active compounds read low 0.977 | locus YDL005C, strain med2, active compounds read low 0.988 | locus YDL035C, strain GPR1, active compounds read low 1 | locus YDL040C, strain nat1, active compounds read low 1.02 | locus YDL074C, strain BRE1, active compounds read low 1 | locus YDL101C, strain DUN1, active compounds read low 0.996 | locus YDL134C, strain PPH21, active compounds read low 1.01 | locus YDL185W, strain tfp1, active compounds read low 0.964 | locus YDL192W, strain arf1, active compounds read low 0.974 | locus YDR001C, strain nth1, active compounds read low 0.972 | locus YDR069C, strain doa4, active compounds read low 1.02 | locus YDR101C, strain arx1, active compounds read low 1 | locus YDR137W, strain rgp1, active compounds read low 1.02 | locus YDR150W, strain NUM1, active compounds read low 0.999 | locus YDR159W, strain sac3, active compounds read low 0.985 | locus YDR162C, strain NBP2, active compounds read low 0.996 | locus YDR195W, strain ref2 0.992 | locus YDR297W, strain sur2, active compounds read low 1.02 | locus YDR318W, strain mcm21, active compounds read low 0.977 | locus YDR334W, strain swr1, active compounds read low 1.05 | locus YDR335W, strain msn5, active compounds read low 1.01 | locus YDR388W, active compounds read low 0.999 | locus YDR392W, strain spt3, active compounds read low 1.01 | locus YDR502C, strain sam2, active compounds read low 0.991 | locus YEL003W, strain gim4, active compounds read low 0.963 | locus YEL037C, strain rad23, active compounds read low 0.977 | locus YEL061C, strain CIN8 (second series), active compounds read low 0.992 | locus YEL061C, strain CIN8, active compounds read low 0.991 | locus YER015W, strain faa2, active compounds read low 1.01 | locus YER016W, strain bim1, active compounds read low 1 | locus YER110C, active compounds read low 0.969 | locus YER111C, strain swi4, active compounds read low 0.966 | locus YER155C, strain BEM2 (second series), active compounds read low 0.963 | locus YER155C, strain BEM2, active compounds read low 0.99 | locus YER167W, strain BCK2, active compounds read low 0.987 | locus YFR010W, strain ubp6, active compounds read low 0.987 | locus YGL078C, strain dbp3, active compounds read low 0.984 | locus YGL086W, strain mad1, active compounds read low 1.01 | locus YGL167C, strain pmr1, active compounds read low 1.01 | locus YGL173C, strain kem1, active compounds read low 1 | locus YGL227W, strain vid30, active compounds read low 0.975 | locus YGL240W, strain doc1, active compounds read low 1.01 | locus YGL248W, strain PDE1, active compounds read low 0.995 | locus YGL253W, strain hxk2, active compounds read low 1.02 | locus YGR078C, strain PAC10, active compounds read low 1 | locus YGR135W, strain pre9, active compounds read low 0.941 | locus YGR252W, strain gcn5, active compounds read low 0.979 | locus YHR013C, strain ard1, active compounds read low 1.06 | locus YHR027C, strain rpn1, active compounds read low 1.01 | locus YHR030C, strain SLT2, active compounds read low 0.999 and 1.02 | locus YHR079C, strain IRE1 (second series), active compounds read low 0.983 | locus YHR079C, strain IRE1, active compounds read low 1 | locus YHR094C, strain hxt1, active compounds read low 0.987 | locus YHR129C, strain ARP1, active compounds read low 1 | locus YHR142W, strain chs7, active compounds read low 0.999 | locus YHR200W, strain rpn10, active compounds read low 0.98 | locus YIL066C, strain RNR3, active compounds read low 1 | locus YIL073C, strain SPO22, active compounds read low 0.934 | locus YIL125W, strain kgd1, active compounds read low 0.994 | locus YIR030C, strain dcg1, active compounds read low 0.974 | locus YJL092W, strain hpr5, active compounds read low 0.986 | locus YJL095W, strain BCK1 (second series), active compounds read low 1.01 | locus YJL095W, strain BCK1, active compounds read low 0.983 and 1.02 | locus YJL115W, strain asf1, active compounds read low 0.972 | locus YJL129C, strain trk1, active compounds read low 0.97 | locus YJL134W, strain LCB3, active compounds read low 0.984 | locus YJL154C, strain vps35, active compounds read low 0.967 | locus YJL164C, strain tpk1, active compounds read low 0.988 | locus YJL166W, strain qcr8, active compounds read low 1.01 | locus YJL168C, strain set2, active compounds read low 0.989 | locus YJL187C, strain SWE1 (second series), active compounds read low 0.997 | locus YJR043C, strain POL32, active compounds read low 1 | locus YJR066W, strain TOR1, active compounds read low 0.975
